test system: CLK3
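Note: kd values determined as follow-up on hits from a single-replicate KINOMEscan panel screen.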

Row | Structure (SMILES) | Kd
1 | COc1ccc(NC(=O)c2ccc(-c3cc(-c4nnc(C)o4)ccc3C)cc2)cc1 [GW595885] | > 10000 nM
2 | Nc1nc(-c2cccnc2)c(-c2ccnc3ccccc23)s1 [GW684083] | > 10000 nM
3 | CSc1nn2c(=O)cc(N3CCOCC3)nc2n1Cc1cccc(Cl)c1Cl [GSK2347225] | > 10000 nM
4 | Nc1nccc2scc(-c3ccc4c(c3)CCN4C(=O)Cc3cc(F)ccc3F)c12 [GSK2587663] | > 10000 nM

test system: CSF1R

Row | Structure (SMILES) | Kd
5 | O=C(NCCCN1CCCC1=O)c1cnc(NCc2cc(Cl)ccc2Cl)nc1NC1CCNCC1 | > 10000 nM
6 | COc1ccc(NC(=O)Nc2ccc(C)c(-c3ccc(C(=O)Nc4ccncc4)cc3)c2)cc1 [GSK1398475] | 1800 nM
7 | COc1cc2c(Nc3cccc(NC(=O)c4ccccc4)c3)ncnc2cc1OCCCN1CCOCC1 [GSK223810] | 420 nM
8 | Cn1ccc2ncnc(Oc3ccc(NC(=O)Nc4cccnc4)c(Cl)c3)c21 | 290 nM
9 | Cc1ccc(NC(=O)c2cccc(C#N)c2)cc1-c1ccc(C(=O)Nc2ccncc2)cc1 [GSK1398463] | 780 nM
